We go through 8 compounds from PubChem BioAssay (Tox21).

Several values for one entry are separate records, joined by “and”; a condition that tells them apart may be missing. Equal values may be shown once. Results filed as inconclusive are left out. Activity calls are given as the source filed them. Unless noted, calls follow the shape of the dose curve; as a rule, active = well fitted curve in the direction sought with a large enough effect in the repeat runs; inconclusive = weak or mixed curves; inactive = no such curve, though single readings can be large; an effect the other way counts as inactive or inconclusive.

The nature of experiment [1]: qHTS assay to identify small molecule agonists of the RXR signaling pathway - cell viability counter screen (AID 1159529).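 Also: HEK 293T cells carrying an RXR-alpha UAS beta-lactamase reporter; nearly all actives have a fitted effect of over 50% in size.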 A digest of the protocol: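 Counter screen: CellTiter-Glo luminescence. Cells: RXR-alpha-UAS-bla HEK 293T. Medium: 2% charcoal-stripped FBS. Treatment: 16 h, 37 C. Reagent incubation: 30 min, RT.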
(qHTS replaces the single test concentration by a dilution series.)

Experiment [2] can be described thus: qHTS assay to identify small molecule antagonists of the retinoid acid receptor (RAR) signaling pathway - cell viability counter screen (AID 1159551). Also: nearly all actives have a fitted effect of over 35% in size. A digest of the protocol:
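Following overnight attachment, C3RL4 reporter cells received DMSO-dissolved compounds and then retinol (1 uM final). Six hours later at 37 C, ATP content was measured by CellTiter-Glo luminescence.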

Experiment [3] is described as follows: qHTS assay to identify small molecule antagonists of the retinoic acid receptor (RAR) signaling pathway (AID 1159552; also: nearly all actives have a fitted effect of over 50% in size). In short, it runs like this:
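Antagonism of retinol-induced RARE reporter activity was measured in C3RL4 cells. Exposure to compounds and 1 uM final retinol lasted 6 hr at 37 C, with luminescence as endpoint.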

Experiment [4] is described as follows: qHTS assay to identify small molecule agonists of the retinoic acid receptor (RAR) signaling pathway (AID 1159553). Also: potency is read from the fitted curve at half-maximal effect. Conditions: C3RL4 RARE luciferase reporter, agonist, 6 h; activation: at 73.3 µM (top of the series) unless noted. In short, it runs like this: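 Cell line C3RL4, RARE luciferase reporter. Treatment: compounds in DMSO, 6 hr, 37 C, 5% CO2, after overnight plating. Detection: luminescence, 30 min RT after reagent.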

Experiment [5] can be described thus: qHTS assay to identify small molecule antagonists of the estrogen related receptor (ERR) signaling pathway - cell viability counter screen (AID 1224818). In short, it runs like this:
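Here, ERR cells are plated at 2,000 cells per well, allowed 6 h to attach, and treated with compounds in DMSO for 17.5 h at 37 C. CellTiter-Fluor is then added and fluorescence read after 30 min.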

Experiment [6] is described as follows: qHTS assay to identify small molecule antagonists of the estrogen related receptor (ERR) signaling pathway (AID 1224819;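 also: luminescence from an ERR-driven luciferase reporter measured with One-Glo reagent; nearly all actives have a fitted effect of over 50% in size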). A digest of the protocol:
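LOPAC library screened for antagonism as reduced One-Glo luminescence in ERR reporter cells (2,000/well). Compounds were added after 6 h pre-incubation and left 18 h at 37C; reading followed a 30 min room-temperature reagent step.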

Experiment [7] is described as follows: qHTS assay to identify small molecule agonists of the estrogen related receptor (ERR) signaling pathway (AID 1224820). In short, it runs like this:
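Cells: ERR line from NTP, 2,000/well. Pre-incubation 6 h, 37 C/5% CO2. Compound (DMSO) pin transfer, 18 h 37 C. One-Glo, 30 min RT, luminescence.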

Experiment [8] has as its system estrogen-related receptor alpha (ERRalpha) with PGC-1alpha coactivator, human. Description: qHTS assay to identify small molecule antagonists of the estrogen related receptor signaling pathway with the pleiotropic PPARgamma coactivator (PGC) (AID 1224821; calls by dose curve;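 also: lower luminescence signal means antagonism of PGC/ERR signalling; nearly all actives have a fitted effect of over 50% in size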). In short, it runs like this:
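Luminescent read-out (One-Glo, 30 min at room temperature) following 18 h treatment of PGC/ERR cells at 37 C with compounds delivered in DMSO. Cells had settled 6 h at 37 C/5% CO2 before dosing.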

Experiment [9] is described as follows: qHTS assay to identify small molecule antagonists of the estrogen related receptor signaling pathway with the pleiotropic PPARgamma coactivator (PGC) cell viability counter screen (AID 1224822). In short, it runs like this: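 qHTS format, DMSO compound stocks pin-transferred onto PGC/ERR cells 6 h after plating; 17.5 h exposure at 37 C, then CellTiter-Fluor fluorescence.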

Experiment [10] is described as follows: qHTS assay to identify small molecule agonists of the estrogen related receptor signaling pathway with the pleiotropic PPARgamma coactivator (PGC) (AID 1224823). In short, it runs like this: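 Steps: plate PGC/ERR cells at 2,000 cells/well; incubate 6 h, 37 C/5% CO2; pin-transfer compounds (DMSO); incubate 18 h, 37 C; add One-Glo; 30 min RT; read luminescence.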

The nature of experiment [11]: qHTS assay to identify small molecule agonists of the constitutive androstane receptor (CAR) signaling pathway - cell viability counter screen (AID 1224836). Also: nearly all actives have a fitted effect of over 45% in size. In short, it runs like this:
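Double-stable HepG2 hepatoma cells (hCAR plus CYP2B6-2.2kb) are treated for 23 h at 37 C with test compounds in 15-point concentration series. PK11195 at 0.75 uM final is co-added. Cell viability is quantified by CellTiter-Fluor.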

Experiment [12] in a line: qHTS assay to identify small molecule antagonists of the constitutive androstane receptor (CAR) signaling pathway - cell viability counter screen (AID 1224837). Also: nearly all actives have a fitted effect of over 45% in size. A digest of the protocol: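 Fluorescence from CellTiter-Fluor served as the viability signal. Human hepatoma HepG2 cells stably bearing hCAR and CYP2B6-2.2kb received compound plus CITCO (50 nM final) for 23 hr.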

The target of experiment [13] is Nuclear receptor subfamily 1 group I member 3 (Homo sapiens) (UniProt Q14994). As to the kind of experiment: qHTS assay to identify small molecule antagonists of the constitutive androstane receptor (CAR) signaling pathway (AID 1224838).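 Also: HepG2 cells stably expressing hCAR with CYP2B6 luciferase reporter stimulated by CITCO; nearly all actives have a fitted effect of over 40% in size.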 In short, it runs like this:
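Quantitative HTS in double-stable HepG2-CYP2B6-hCAR cells. After 4 h plating, cells get compound (15 concentrations) and CITCO at 50 nM final, incubate 24 h at 37 C, then ONE-Glo luminescence is read.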

For experiment [14] the target is unchanged. Description: qHTS assay to identify small molecule agonists of the constitutive androstane receptor (CAR) signaling pathway (AID 1224839). Also: nearly all actives have a fitted effect of over 15% in size. Also: potency is read from the fitted curve at half-maximal effect.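 As to activation: HepG2 cells stably carrying human CAR and a CYP2B6 luciferase reporter.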 A digest of the protocol:
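Readout: firefly luciferase luminescence via ONE-Glo. System: HepG2 double-stable for hCAR and CYP2B6-2.2kb. Conditions: 15-point compound titration, PK11195 at 0.75 uM final, 24 h incubation.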

The nature of experiment [15]: qHTS assay to identify small molecule antagonists of the estrogen related receptor signaling pathway with the pleiotropic PPARgamma coactivator (PGC) from Tox21 10K library - cell viability counter screen (AID 1224840; active = well fitted cell-killing curve with a large enough effect in the repeat runs, not every such curve was filed as active; also: nearly all actives have a fitted effect of over 40% in size). A digest of the protocol: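 Compounds in DMSO, alongside positive and negative controls, were pinned onto PGC/ERR cells (2,000 per well). Exposure lasted 17.5 hours at 37 C, followed by a 30-minute CellTiter-Fluor incubation and fluorescence reading.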

Experiment [16] in a line: qHTS assay to identify small molecule antagonists of the estrogen related receptor signaling pathway with the pleiotropic PPARgamma coactivator (PGC) from Tox21 10K library (AID 1224841; call rule not given here; also: potency is read from the fitted curve at half-maximal effect). In short, it runs like this: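 Compound exposure ran 18 hours at 37 C in PGC/ERR cells (2,000/well) that had first rested 6 hours in a 37 C/5% CO2 incubator. Luciferase activity was then detected with One-Glo after a 30-minute room-temperature step.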

Experiment [17] can be described thus: qHTS assay to identify small molecule agonists of the estrogen related receptor signaling pathway with the pleiotropic PPARgamma coactivator (PGC) from Tox21 10K library (AID 1224842). Also: nearly all actives have a fitted effect of over 15% in size. In short, it runs like this: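 Luminescence from One-Glo (30 min, room temperature) measured after PGC/ERR cells had 18 h at 37 C with pinned compound (23 nL in DMSO). Cells had been seeded at 2,000 per well and pre-incubated 6 h.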

A short description of experiment [18]: qHTS assay to identify small molecule antagonists of the estrogen related receptor (ERR) signaling pathway from Tox21 library - cell viability counter screen (AID 1224834). Also: nearly all actives have a fitted effect of over 30% in size. Also: potency is read from the fitted curve at half-maximal effect. In short, it runs like this: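 Viability readout (CellTiter-Fluor fluorescence, 30 min at 37 C) multiplexed with the ERR assay; cells treated 17.5 h at 37 C with compounds delivered in DMSO.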

In experiment [19] the target is Luciferin 4-monooxygenase (Photinus pyralis) (UniProt P08659). Description: qHTS assay to identify small molecule inhibitors of firefly luciferase (AID 1224835). Also: nearly all actives have a fitted effect of over 25% in size. Also: potency is read from the fitted curve at half-maximal effect. In short, it runs like this:
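Inhibition of purified Photinus luciferase is measured by luminescence. Substrate levels (D-luciferin, ATP) sit at their KM values. Each compound is tested in a concentration series.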

Experiment [20] deals with Thyrotropin receptor (Homo sapiens) (UniProt P16473). As to the kind of experiment: qHTS assay to identify small molecule agonists of the thyroid stimulating hormone receptor (TSHR) signaling pathway (AID 1224843; calls by dose curve; also: nearly all actives have a fitted effect of over 45% in size). In short, it runs like this: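 Screening of the Tox21 10K collection used HEK293 cells engineered with TSHR at 800 cells per well. After a 30-min room-temperature compound exposure, HTRF cAMP reagents were added and fluorescence recorded 1 h later.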
Sequence of Thyrotropin receptor (Homo sapiens) (P16473 whole entry, looked up): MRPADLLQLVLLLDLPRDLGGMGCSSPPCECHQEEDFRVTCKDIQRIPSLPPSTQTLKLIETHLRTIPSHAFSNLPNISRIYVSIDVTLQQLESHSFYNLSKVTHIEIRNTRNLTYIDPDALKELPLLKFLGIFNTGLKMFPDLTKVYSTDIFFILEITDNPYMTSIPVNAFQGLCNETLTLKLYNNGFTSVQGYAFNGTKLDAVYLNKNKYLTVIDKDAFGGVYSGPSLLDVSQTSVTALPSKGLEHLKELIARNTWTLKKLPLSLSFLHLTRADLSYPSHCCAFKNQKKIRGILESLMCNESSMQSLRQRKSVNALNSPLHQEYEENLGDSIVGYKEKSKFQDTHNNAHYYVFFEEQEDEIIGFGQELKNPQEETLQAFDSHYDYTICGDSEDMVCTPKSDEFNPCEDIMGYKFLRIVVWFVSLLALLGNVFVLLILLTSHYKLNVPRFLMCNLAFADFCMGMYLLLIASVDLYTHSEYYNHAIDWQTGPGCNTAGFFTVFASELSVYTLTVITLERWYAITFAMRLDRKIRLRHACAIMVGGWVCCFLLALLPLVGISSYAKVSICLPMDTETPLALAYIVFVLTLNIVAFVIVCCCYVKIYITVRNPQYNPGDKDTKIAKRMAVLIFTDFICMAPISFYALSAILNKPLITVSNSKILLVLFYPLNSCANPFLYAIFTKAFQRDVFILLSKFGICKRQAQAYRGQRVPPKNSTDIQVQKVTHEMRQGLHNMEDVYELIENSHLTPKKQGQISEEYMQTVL

Sequence of Luciferin 4-monooxygenase (Photinus pyralis) (P08659 whole entry, looked up): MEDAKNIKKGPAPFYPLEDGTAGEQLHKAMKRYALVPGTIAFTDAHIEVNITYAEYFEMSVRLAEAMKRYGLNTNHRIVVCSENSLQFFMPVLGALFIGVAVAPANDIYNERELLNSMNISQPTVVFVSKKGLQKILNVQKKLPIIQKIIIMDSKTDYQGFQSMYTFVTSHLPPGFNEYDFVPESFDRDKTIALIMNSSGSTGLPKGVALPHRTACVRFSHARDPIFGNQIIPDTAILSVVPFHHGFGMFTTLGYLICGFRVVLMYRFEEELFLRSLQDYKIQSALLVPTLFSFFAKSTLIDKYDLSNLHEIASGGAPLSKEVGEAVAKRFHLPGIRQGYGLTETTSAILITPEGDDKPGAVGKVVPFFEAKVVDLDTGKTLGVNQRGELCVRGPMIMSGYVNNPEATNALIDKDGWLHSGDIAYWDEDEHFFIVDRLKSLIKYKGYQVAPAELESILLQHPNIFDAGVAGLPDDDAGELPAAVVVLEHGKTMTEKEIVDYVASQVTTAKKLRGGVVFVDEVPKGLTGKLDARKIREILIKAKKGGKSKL
Sequence of Nuclear receptor subfamily 1 group I member 3 (Homo sapiens) (Q14994 whole entry, looked up): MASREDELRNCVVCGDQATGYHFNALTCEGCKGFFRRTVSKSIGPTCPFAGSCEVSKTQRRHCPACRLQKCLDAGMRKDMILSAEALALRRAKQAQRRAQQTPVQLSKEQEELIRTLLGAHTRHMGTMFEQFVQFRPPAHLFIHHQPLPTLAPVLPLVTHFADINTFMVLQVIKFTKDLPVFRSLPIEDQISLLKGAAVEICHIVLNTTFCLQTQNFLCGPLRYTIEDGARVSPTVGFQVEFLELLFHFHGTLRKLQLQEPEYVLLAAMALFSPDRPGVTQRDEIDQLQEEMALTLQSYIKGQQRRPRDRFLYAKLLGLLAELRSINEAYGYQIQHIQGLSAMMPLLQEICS

`c1ccc2c(c1)Nc1ccccc1S2`: the Potency entry in experiment [1], in experiment [2], in experiment [3], in experiment [4], in experiment [6] and in experiment [8] was “inactive” in each case. For the same compound, the Potency entry in [9], in [11], in [12], in [13], in experiment [15] and in [16] was “inactive” in each case. Besides, the Potency entry in [17] was “inactive”. The compound was classed as inactive in experiment [5], in [7] and in experiment [10]. Further, in [14], the Potency was 30.6 µM (active).

On to `CCCCSP(=O)(SCCCC)SCCCC`, for which the Potency result in experiment [1], in experiment [2], in [3], in experiment [4], in experiment [18] and in experiment [19] was “inactive” in each case. Further, the Potency entry in experiment [11], in experiment [12], in experiment [13] and in experiment [15] was “inactive” in each case. In addition, the Potency in experiment [14] is 23.8 µM (active) and 8.63 µM (active).

With `CC1(C)C(C(=O)OC(C#N)c2cccc(Oc3ccccc3)c2)C1(C)C` (stereo unspecified), the Potency entry in [1], in experiment [2], in experiment [3], in experiment [4], in experiment [18] and in [19] was “inactive” each time. In addition, the Potency entry in experiment [11], in experiment [12], in experiment [13], in [15] and in experiment [17] was “inactive” in each case. Further, the Potency in [14] is 12.3 µM (active) and 24.3 µM (active); in experiment [16], 27.5 µM (active).

With `Oc1ccc(Cl)cc1Cl`, the Potency entry in experiment [1], in experiment [2], in experiment [3], in [4], in experiment [18] and in experiment [19] was “inactive” in each case. The Potency entry in [11], in [12], in [13], in experiment [14], in [15] and in [16] was “inactive” throughout. Also, the Potency result in experiment [17] is “inactive”.

As to `N#Cc1nn(-c2c(Cl)cc(C(F)(F)F)cc2Cl)c(N)c1S(=O)C(F)(F)F` (stereo unspecified), the Potency result in experiment [1], in experiment [2], in experiment [4], in [19], in [12] and in experiment [13] was “inactive” in each case. The Potency result in [14], in experiment [15], in [17] and in experiment [20] was “inactive” in each case. Further, the Potency in experiment [18] is 27.5 µM (active) and 29.8 µM (active); in [16] it was 7.74 µM (active) and 21.1 µM (active).

Regarding `CCCCOCC1CO1` (stereo unspecified), the Potency entry in experiment [1], in [2], in [3], in experiment [4], in [18] and in experiment [11] was “inactive” in each case. For the same compound, the Potency result in experiment [12], in [13], in [14], in experiment [15], in [16] and in experiment [17] was “inactive” each time. Besides, the Potency result in experiment [20] is “inactive”.

For `CCOP(=S)(OCC)SCn1c(=O)oc2cc(Cl)ccc21`, the Potency entry in experiment [1], in [2], in experiment [3], in [4], in [11] and in [12] was “inactive” each time. Moreover, the Potency entry in experiment [13], in experiment [15] and in experiment [20] was “inactive” in each case. The Potency is 38.2 µM (active) in experiment [19]; 58.4 µM (active) and 24.3 µM (active) in experiment [14].

Regarding `CC1=C(C(=O)Nc2ccccc2)SCCO1`, the Potency entry in experiment [1], in experiment [2], in experiment [3], in experiment [18], in experiment [11] and in experiment [12] was “inactive” in each case. Besides, the Potency result in experiment [15], in experiment [16], in experiment [17] and in [20] was “inactive” in each case. Further, the Potency in experiment [4] is 15.6 µM (active).
